Measurements reported in PubChem BioAssay (EPA / NIEHS).
“And” between values parts separate entries of the source, which are not always exact repeats. Equal entries are not always repeated. Inconclusive results are not listed. A structure can be active in one record and inactive in another. The source made the active and inactive calls. How the source made its calls: active means hit-call score of the fitted dose curve at least 0.9, where 1 is the maximum; inconclusive means response in the unintended direction; inactive means score below 0.9.

What was measured:
[1] = biological target: bovine Estrogen Receptor (ER), ESR1 (gene 407238) (UniProt P49884); assay: NVS_NR_bER: NovaScreen (NVS) Nuclear Receptor Binding Assay for bovine Estrogen Receptor (ER) (AID 2283345);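 further: actives lower the bound radioligand count which means they displace the ER ligand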
Summary of the method: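 Cell-free radioligand binding with receptor from bovine uterine membranes, read by scintillation counting 18 h after dosing. Loss of specific binding was scored against DMSO; primary screen at 25 uM in duplicate, actives then run as concentration series.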

[2] = biological target: chimpanzee Androgen Receptor (AR), AR (gene 747460) (UniProt O97775); assay: NVS_NR_cAR: NovaScreen (NVS) Nuclear Receptor Binding Assay for chimpanzee Androgen Receptor (AR) (AID 2283346);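 further: a loss of bound radioligand signal versus DMSO counts as binding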
Experimental: NVS_NR_cAR is a biochemical, single-readout assay that uses extracted gene-proteins from Sf9/Sf21 in a cell-free assay. Measurements were taken 72 hours after chemical dosing in a 96-well plate.NVS_NR_cAR is one of one assay component(s) measured or calculated from the NVS_NR_cAR assay. It is designed to make measurements of radioligand binding, a form of binding reporter, as detected with scintillation counting signals by Lysate-based radiodetection technology.Data from the assay component NVS_NR_cAR was analyzed into 1 assay endpoint. This assay endpoint, NVS_NR_cAR, was analyzed in the positive analysis fitting direction relative to DMSO as the negative control and baseline of activity. Using a type of binding reporter, loss-of-signal activity can be used to understand changes in the binding as they relate to the gene AR. Furthermore, this assay endpoint can be referred to as a primary readout, because the performed assay has only produced 1 assay endpoint. To generalize the intended target to other relatable targets, this assay endpoint is annotated to the nuclear receptor intended target family, where the subfamily is steroidal.
Binding assays used specific radioligands (tritiated, iodinated) with non-radioactive competitive displacement ligands in agonist or antagonist protocols (as indicated) and various reference compounds and inhibitors to titrate specific binding to receptors and transporters. Most enzyme assays (CYPs, kinases, phosphatases, proteases, HDACs) used recombinant protein and specific substrates (fluorescence mostly, some colorimetric and radioactive) and inhibitors, followed by a biochemical separation of substrate and product. All assays for the biochemical HTS were initially run in duplicate at a single concentration (10 uM for CYP450 assays and 25 uM for all others). […] Each assay was run with positive and negative controls, and concurrent controls on every plate. The follow-up (secondary) screen tested active chemical-pairs in concentration series, as well as a few additional assays not tested in the primary screen, some selected negative inactives, and several cases re-run in the concentration series for confirmatory purposes.

[3] = biological target: Estrogen receptor (Homo sapiens) (UniProt P03372); assay: NVS_NR_hER: NovaScreen (NVS) Nuclear Receptor Binding Assay for human Estrogen Receptor (ER) (AID 2283348)
Summary of the method: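 Scintillation signal from bound radioligand was measured 18 hours after chemical addition to cell-free MCF7 protein extracts, with DMSO as baseline. Activity was scored as signal loss; compounds ran first at 25 uM in duplicate.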

[4] = biological target: Estrogen receptor (Homo sapiens) (UniProt P03372); assay: OT_ER_ERaERa_1440: Odyssey Thera (OT) 24-hour HEK293T Protein-Complementation Assay for Estrogen Receptor-alpha/-alpha Homodimer (AID 2283349);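 further: hits raise fluorescence above DMSO for agonists and antagonists alike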
Summary of the method: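 Protein-fragment complementation between two human ERα ligand-binding domains (aa 310-547) in stably transfected HEK293T cells was monitored after 24 h treatment, using fluorescence intensity relative to vehicle controls.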

[5] = biological target: bovine Gamma-Aminobutyric Acid Type A Receptor Agonist (GABAR Agonist), GABRA1 (gene 780973) (UniProt P08219); assay: NVS_LGIC_bGABAR_Agonist: NovaScreen (NVS) Ligand-Gated Ion Channel Assay for bovine Gamma-Aminobutyric Acid Type A Receptor Agonist (GABAR Agonist) (AID 2283338)
Summary of the method: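 Radioligand binding to bovine cerebellar membranes in agonist format, read by filter-based scintillation counting after 1 h. Primary screen in duplicate at 25 uM, with actives followed in concentration series. Gain of signal versus DMSO.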

[6] = tested on: NCBI gene 100848466; assay: NVS_NR_bPR: NovaScreen (NVS) Nuclear Receptor Binding Assay for bovine Progextron Receptor (PR) (AID 2283343);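 on AC50: actives lower bound radioligand signal below DMSO meaning displacement of the label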
Summary of the method: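 Membranes from bovine uterus; radiolabelled ligand plus test chemical; 18 h; scintillation read-out. Activity = signal loss vs DMSO. Primary: 25 uM, duplicate; secondary: concentration series.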

[7] = biological target: human Constitutive Androstane Receptor (CAR), NR1I3 (gene 9970) (UniProt Q14994); assay: NVS_NR_hCAR_Antagonist: NovaScreen (NVS) Nuclear Receptor Binding Assay for human Constitutive Androstane Receptor Antagonism (CAR) (AID 2283344)
Summary of the method: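 Cell-free TR-FRET binding read 1 h after dosing, antagonist mode; loss of signal versus DMSO baseline. Primary screen in duplicate at a single 25 uM; actives retested in concentration series.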

[8] = biological target: Bile acid receptor (Homo sapiens) (UniProt Q96RI1); assay: NVS_NR_hFXR_Agonist: NovaScreen (NVS) Nuclear Receptor Binding Assay for human Farnesoid X Receptor Agonism (FXR) (AID 2283347)
Summary of the method: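 Cell-free TR-FRET binding assay with extracted human FXR protein, agonist format, read 1 h after dosing. Primary screen at 25 uM single concentration in duplicate, actives retested in concentration series; gain of signal versus DMSO.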

[9] = biological target: rat Glycine Receptor, Strychnine-sensitive (GlyRStrySens), Glra1 (gene 25674) (UniProt P07727); assay: NVS_LGIC_rGlyRStrySens: NovaScreen (NVS) Ligand-Gated Ion Channel Assay for rat Glycine Receptor, Strychnine-sensitive (GlyRStrySens) (AID 2283341)
Summary of the method: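 Radioligand displacement on rat spinal cord membranes, 1 hr, filter scintillation read-out. Single-concentration duplicate screen at 25 uM; chemicals meeting threshold (e.g., 30% inhibition) rerun in concentration-response up to 50 uM. Loss of binding fitted versus DMSO.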

[10] = biological target: Bile acid receptor (Homo sapiens) (UniProt Q96RI1); assay: NVS_NR_hFXR_Antagonist: NovaScreen (NVS) Nuclear Receptor Binding Assay for human Farnesoid X Receptor Antagonism (FXR) (AID 2283350)
Summary of the method: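 Cell-free TR-FRET ligand-binding read-out on human FXR (NR1H4) in antagonist mode, measured 1 h after dosing. Primary screen in duplicate at 25 uM, actives retested in concentration series; signal loss scored versus DMSO.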

chimpanzee Androgen Receptor (AR), AR (gene 747460), sequence (O97775 whole entry, looked up): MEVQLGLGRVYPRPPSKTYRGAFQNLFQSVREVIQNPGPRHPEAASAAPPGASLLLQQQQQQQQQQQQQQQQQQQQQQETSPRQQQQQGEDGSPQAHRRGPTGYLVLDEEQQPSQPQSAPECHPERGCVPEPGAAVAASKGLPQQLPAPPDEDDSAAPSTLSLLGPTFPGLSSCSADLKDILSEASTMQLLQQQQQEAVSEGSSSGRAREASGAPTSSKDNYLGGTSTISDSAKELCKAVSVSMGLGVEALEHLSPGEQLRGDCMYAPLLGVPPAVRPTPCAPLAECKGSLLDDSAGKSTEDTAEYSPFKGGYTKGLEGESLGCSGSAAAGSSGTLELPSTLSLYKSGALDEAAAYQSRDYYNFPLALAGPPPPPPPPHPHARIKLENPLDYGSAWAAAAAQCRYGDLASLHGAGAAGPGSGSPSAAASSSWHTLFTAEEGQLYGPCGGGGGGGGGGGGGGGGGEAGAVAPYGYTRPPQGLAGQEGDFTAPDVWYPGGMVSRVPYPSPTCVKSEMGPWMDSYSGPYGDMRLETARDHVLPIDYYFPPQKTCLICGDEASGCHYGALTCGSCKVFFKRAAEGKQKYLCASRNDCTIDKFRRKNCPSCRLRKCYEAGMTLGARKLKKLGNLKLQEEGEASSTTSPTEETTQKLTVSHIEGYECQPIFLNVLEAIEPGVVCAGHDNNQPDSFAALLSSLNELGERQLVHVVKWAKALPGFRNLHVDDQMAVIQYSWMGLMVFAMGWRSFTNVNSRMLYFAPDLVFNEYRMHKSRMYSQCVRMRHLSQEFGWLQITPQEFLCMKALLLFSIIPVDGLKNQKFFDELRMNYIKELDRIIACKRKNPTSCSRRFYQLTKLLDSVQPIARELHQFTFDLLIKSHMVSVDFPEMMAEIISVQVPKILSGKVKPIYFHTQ
Estrogen receptor (Homo sapiens), sequence (P03372 whole entry, looked up, the tested form may be a part): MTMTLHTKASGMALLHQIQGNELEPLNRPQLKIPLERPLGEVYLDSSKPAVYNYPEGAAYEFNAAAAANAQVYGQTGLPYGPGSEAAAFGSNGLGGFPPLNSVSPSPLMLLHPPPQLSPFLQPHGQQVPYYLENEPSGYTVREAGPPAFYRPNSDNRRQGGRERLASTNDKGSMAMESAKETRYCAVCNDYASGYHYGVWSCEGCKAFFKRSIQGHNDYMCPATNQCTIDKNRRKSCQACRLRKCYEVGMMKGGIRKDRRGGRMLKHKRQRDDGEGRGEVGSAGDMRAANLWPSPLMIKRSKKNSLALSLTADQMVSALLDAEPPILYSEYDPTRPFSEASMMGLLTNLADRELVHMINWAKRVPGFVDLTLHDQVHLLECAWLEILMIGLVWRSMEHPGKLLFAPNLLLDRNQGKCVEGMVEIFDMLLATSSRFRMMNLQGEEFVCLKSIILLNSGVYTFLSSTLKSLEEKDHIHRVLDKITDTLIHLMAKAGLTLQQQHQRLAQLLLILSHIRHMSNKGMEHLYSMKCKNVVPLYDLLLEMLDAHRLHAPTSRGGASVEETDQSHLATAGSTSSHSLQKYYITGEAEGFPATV
bovine Estrogen Receptor (ER), ESR1 (gene 407238), sequence (P49884 whole entry, looked up): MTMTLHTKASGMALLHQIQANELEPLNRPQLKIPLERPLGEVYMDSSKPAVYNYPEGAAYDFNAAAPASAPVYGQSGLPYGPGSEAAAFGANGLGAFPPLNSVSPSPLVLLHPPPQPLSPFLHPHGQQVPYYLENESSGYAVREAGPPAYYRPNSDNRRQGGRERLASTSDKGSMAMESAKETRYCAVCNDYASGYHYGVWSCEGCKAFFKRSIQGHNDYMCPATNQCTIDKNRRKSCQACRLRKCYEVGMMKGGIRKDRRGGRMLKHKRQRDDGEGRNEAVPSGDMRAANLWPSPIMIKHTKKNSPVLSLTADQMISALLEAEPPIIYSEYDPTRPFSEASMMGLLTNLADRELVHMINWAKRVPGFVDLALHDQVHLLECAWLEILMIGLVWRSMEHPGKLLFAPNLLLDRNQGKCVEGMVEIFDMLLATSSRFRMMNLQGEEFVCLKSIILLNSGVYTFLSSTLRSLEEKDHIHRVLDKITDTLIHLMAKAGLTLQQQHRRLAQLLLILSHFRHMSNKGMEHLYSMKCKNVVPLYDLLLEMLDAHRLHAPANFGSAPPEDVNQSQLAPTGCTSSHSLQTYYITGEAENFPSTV
human Constitutive Androstane Receptor (CAR), NR1I3 (gene 9970), sequence (Q14994 whole entry, looked up): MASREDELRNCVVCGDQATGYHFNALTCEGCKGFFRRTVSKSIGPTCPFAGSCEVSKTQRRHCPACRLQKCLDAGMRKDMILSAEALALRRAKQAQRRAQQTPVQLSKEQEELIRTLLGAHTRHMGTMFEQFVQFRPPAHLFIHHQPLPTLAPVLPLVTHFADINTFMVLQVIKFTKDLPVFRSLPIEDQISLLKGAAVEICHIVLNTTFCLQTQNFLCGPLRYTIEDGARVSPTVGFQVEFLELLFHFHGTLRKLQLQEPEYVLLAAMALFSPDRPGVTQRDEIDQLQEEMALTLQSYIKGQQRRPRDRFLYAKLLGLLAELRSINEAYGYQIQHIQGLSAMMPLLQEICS
bovine Gamma-Aminobutyric Acid Type A Receptor Agonist (GABAR Agonist), GABRA1 (gene 780973), sequence (P08219 whole entry, looked up): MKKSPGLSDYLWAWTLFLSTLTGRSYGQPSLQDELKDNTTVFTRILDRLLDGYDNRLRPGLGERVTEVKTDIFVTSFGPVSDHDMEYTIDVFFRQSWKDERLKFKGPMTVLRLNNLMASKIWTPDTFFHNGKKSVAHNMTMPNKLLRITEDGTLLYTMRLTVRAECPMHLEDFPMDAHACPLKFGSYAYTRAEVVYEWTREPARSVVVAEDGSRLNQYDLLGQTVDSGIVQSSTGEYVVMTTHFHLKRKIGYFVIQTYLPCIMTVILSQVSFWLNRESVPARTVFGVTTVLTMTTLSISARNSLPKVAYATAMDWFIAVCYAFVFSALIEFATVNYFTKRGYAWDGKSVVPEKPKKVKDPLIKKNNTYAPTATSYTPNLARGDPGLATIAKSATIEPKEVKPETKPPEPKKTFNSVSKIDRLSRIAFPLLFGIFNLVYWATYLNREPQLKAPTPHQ
Bile acid receptor (Homo sapiens), sequence (Q96RI1 whole entry, looked up): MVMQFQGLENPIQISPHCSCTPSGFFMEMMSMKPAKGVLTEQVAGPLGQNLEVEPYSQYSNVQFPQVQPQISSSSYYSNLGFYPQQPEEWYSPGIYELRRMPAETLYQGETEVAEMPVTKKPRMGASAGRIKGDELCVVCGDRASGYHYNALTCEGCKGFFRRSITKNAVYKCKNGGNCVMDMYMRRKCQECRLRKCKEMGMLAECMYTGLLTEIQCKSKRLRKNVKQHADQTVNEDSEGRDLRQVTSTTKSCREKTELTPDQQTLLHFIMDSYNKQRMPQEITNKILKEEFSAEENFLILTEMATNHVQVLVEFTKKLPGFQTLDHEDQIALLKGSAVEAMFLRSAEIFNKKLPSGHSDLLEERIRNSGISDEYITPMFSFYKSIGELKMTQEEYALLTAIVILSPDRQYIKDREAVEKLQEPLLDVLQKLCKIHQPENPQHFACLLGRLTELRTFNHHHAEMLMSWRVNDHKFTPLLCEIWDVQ
rat Glycine Receptor, Strychnine-sensitive (GlyRStrySens), Glra1 (gene 25674), sequence (P07727 whole entry, looked up): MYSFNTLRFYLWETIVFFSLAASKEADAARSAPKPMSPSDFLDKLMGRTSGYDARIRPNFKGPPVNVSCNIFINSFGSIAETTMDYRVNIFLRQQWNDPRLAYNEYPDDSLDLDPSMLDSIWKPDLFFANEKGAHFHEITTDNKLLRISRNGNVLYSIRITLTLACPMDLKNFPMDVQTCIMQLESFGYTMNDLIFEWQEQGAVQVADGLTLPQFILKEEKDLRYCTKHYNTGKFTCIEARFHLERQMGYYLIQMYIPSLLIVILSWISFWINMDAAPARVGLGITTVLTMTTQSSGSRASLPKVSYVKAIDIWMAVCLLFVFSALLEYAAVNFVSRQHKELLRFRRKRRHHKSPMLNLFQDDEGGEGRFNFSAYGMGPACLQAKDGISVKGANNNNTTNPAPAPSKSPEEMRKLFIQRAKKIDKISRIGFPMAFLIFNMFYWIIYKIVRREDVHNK

CCCCc1ccc(O)cc1
outcome [1]: inactive | outcome [2]: inactive | outcome [3]: inactive | AC50 [4]: 41.4 µM (active)

O=P(Oc1ccccc1)(Oc1ccccc1)Oc1ccccc1
outcome [5]: inactive | AC50 [4]: 12.4 µM (active)

CCCCOCC1CO1 (centres undefined)
outcome [1]: inactive | outcome [4]: inactive

Cc1ccc2c(c1N)C(=O)c1ccccc1C2=O
outcome [1]: inactive

O=C(O)CF
outcome [2]: inactive | outcome [4]: inactive

CO/N=C(/C(=O)OC)c1ccccc1COc1ccccc1C
outcome [1]: inactive | outcome [3]: inactive | AC50 [4]: 76.4 µM (active)

CSC(C)(C)C=NO
outcome [6]: inactive | outcome [4]: inactive

CCCCCCCc1ccc(O)cc1
AC50 [1]: 0.106 µM (active) | outcome [1]: inactive | outcome [2]: inactive | AC50 [3]: 18.8 µM (active) | outcome [3]: inactive | AC50 [4]: 24.5 µM (active) and 23.2 µM (active) | outcome [4]: inactive

ClC1=C(Cl)C2(Cl)C3C(Cl)C(Cl)CC3C1(Cl)C2(Cl)Cl (centres undefined)
outcome [7]: inactive | outcome [1]: inactive | outcome [8]: inactive | outcome [3]: inactive | outcome [4]: inactive

c1ccc(OP(Oc2ccccc2)Oc2ccccc2)cc1
outcome [9]: inactive | outcome [1]: inactive | outcome [3]: inactive | outcome [4]: inactive

CC(Cl)(Cl)C(=O)O
outcome [1]: inactive | outcome [3]: inactive | outcome [4]: inactive

O=C(O)C(Cl)Cl
outcome [5]: inactive | outcome [4]: inactive

CCCCN(CCCC)SN(C)C(=O)Oc1cccc2c1OC(C)(C)C2
outcome [6]: inactive | outcome [1]: inactive | outcome [3]: inactive | outcome [4]: inactive

O=[N+]([O-])c1ccccc1
outcome [1]: inactive | outcome [4]: inactive

ClC(Cl)(Cl)c1ccccc1
outcome [1]: inactive | outcome [3]: inactive | outcome [4]: inactive

Nc1ccc(Sc2ccc(N)cc2)cc1
outcome [1]: inactive | AC50 [3]: 11 µM (active)

O=NN1CCCC1
outcome [2]: inactive | AC50 [4]: 12.1 µM (active)

CCOP(=S)(Oc1ccc([N+](=O)[O-])cc1)c1ccccc1 (centres undefined)
AC50 [6]: 10.4 µM (active) | outcome [1]: inactive | outcome [4]: inactive

C=CC(=O)OCC(CC)(COC(=O)C=C)COC(=O)C=C
AC50 [1]: 42.2 µM (active) | AC50 [3]: 13.7 µM (active) | outcome [3]: inactive

Nc1ccc(Cl)cc1
outcome [1]: inactive | outcome [4]: inactive

c1ccc2c(c1)Nc1ccccc1S2
outcome [5]: inactive | outcome [1]: inactive | outcome [4]: inactive

Nc1cc2c3c(c1)C(c1ccccc1)=N[C@@H](NC(=O)c1cccnc1)C(=O)N3CC2
outcome [5]: inactive | outcome [4]: inactive

OCC1CO1 (centres undefined)
outcome [1]: inactive | outcome [4]: inactive

c1nc[nH]n1
outcome [1]: inactive | outcome [4]: inactive

O=P1(N(CCCl)CCCl)NCCCO1 (centres undefined)
outcome [1]: inactive | AC50 [3]: 15.7 µM (active) | outcome [3]: inactive | outcome [4]: inactive

CC(C)(C)OOC(C)(C)C
outcome [7]: inactive | outcome [8]: inactive | outcome [4]: inactive

O=S(=O)(c1ccc(O)cc1)c1ccc(O)cc1
AC50 [1]: 15.1 µM (active) | AC50 [3]: 4.77 µM (active) | AC50 [4]: 46.8 µM (active)

CCC(C)(C)c1ccc(O)cc1
outcome [1]: inactive | AC50 [2]: 25 µM (active) | outcome [3]: inactive | AC50 [4]: 14.9 µM (active)

O=P(OCC(Br)CBr)(OCC(Br)CBr)OCC(Br)CBr (centres undefined)
AC50 [2]: 21.8 µM (active) | outcome [3]: inactive | outcome [4]: inactive

CCCN(CCC)c1c([N+](=O)[O-])cc(C(C)C)cc1[N+](=O)[O-]
outcome [7]: inactive | outcome [1]: inactive | outcome [3]: inactive | AC50 [4]: 56.6 µM (active)

CCCCN(CCCC)N=O
outcome [5]: inactive | outcome [4]: inactive | outcome [10]: inactive

CCNc1nc(Cl)nc(NC(C)(C)C)n1
outcome [1]: inactive | outcome [4]: inactive

CC1(C)CN=C(NN=C(/C=C/c2ccc(C(F)(F)F)cc2)/C=C/c2ccc(C(F)(F)F)cc2)NC1
outcome [1]: inactive | AC50 [2]: 25 µM (active) | AC50 [3]: 8.61 µM (active) | outcome [4]: inactive

O=S1(=O)OCC2C(CO1)C1(Cl)C(Cl)=C(Cl)C2(Cl)C1(Cl)Cl (centres undefined)
outcome [2]: inactive

CCCCc1ccccc1
outcome [10]: inactive
